Here are results for 15 molecules from PubChem BioAssay (NCI).

Each structure is given as a SMILES string. Compounds without any hit were thinned out: in the full panel of roughly 83,000, 20% have a hit.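 Note: values are percent growth. 100 is the growth of untreated cells, values between 100 and 0 indicate rising inhibition; between -100 and 0 indicates cell death.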 A number with no mark means an inactive call. Activity calls are given as the source filed them. Rule for the calls: active = growth percent below 10; inactive = the rest.

Among the test systems are T-47D breast; BT-549 breast; MDA-MB-435 melanoma; SW-620 colon; MCF7 breast; HCT-116 colon; HCC-2998 colon; KM12 colon.
Holding throughout (assay): NCI-60 one-dose screen, 48 h (100 = growth as untreated, 0 = no growth, -100 = all killed)
Holding throughout (details): 10 µM unless noted

Turning to `COc1ccccc1N1CCN(C(=O)c2ccc3nc(NC(=O)c4ccc(NCCc5ccccc5)c([N+](=O)[O-])c4)sc3c2)CC1`, the growth is 73.2% in the test with T-47D breast; 80.3% with BT-549 breast; 89.4% with MDA-MB-435 melanoma; 75.1% with SW-620 colon; 70.8% with MCF7 breast; 57.7% in the test on HCT-116 colon. In addition, the growth in the test on HCC-2998 colon was 110%; in the test on KM12 colon, 79%.

With `C=C(C)[C@@H]1CC[C@]2(C(=O)N3CCN(C)CC3)CC[C@]3(C)[C@H](CC[C@@H]4[C@@]5(C)CCC(=O)C(C)(C)[C@@H]5CC[C@]43C)[C@@H]12`, the growth was 65.3% with T-47D breast; 96.8% with BT-549 breast; 92% in the test with MDA-MB-435 melanoma; 73.5% in the test with SW-620 colon; 59.2% in the test with MCF7 breast; 31.2% with HCT-116 colon. Besides, the results for the growth in the test on HCC-2998 colon and in the test on KM12 colon were 82.1% and 80.6%, respectively.

For the molecule `COc1ccc(OC)c(/C=C/[C@H]2O[C@@H](C)[C@H](O)[C@@H]2O)c1`, the growth was 96% in the test on T-47D breast; 104% in the test on BT-549 breast; 100% in the test on MDA-MB-435 melanoma; 113% in the test with SW-620 colon; 101% in the test with MCF7 breast; 101% in the test on HCT-116 colon. Moreover, the values for the growth in the test with HCC-2998 colon and in the test on KM12 colon were 108% and 112%, respectively.

For `CC(=O)[C@@H]1CC[C@]2(C(N)=O)CC[C@]3(C)[C@H](CC[C@@H]4[C@@]5(C)CCC(=O)C(C)(C)[C@@H]5CC[C@]43C)[C@@H]12`, the growth with T-47D breast is 80.2%; with BT-549 breast, 93.3%; in the test on MDA-MB-435 melanoma, 99.9%; with SW-620 colon it was 110%; in the test on MCF7 breast, 89.9%; with HCT-116 colon it was 90.4%. In addition, the results for the growth in the test with HCC-2998 colon and in the test on KM12 colon were 107% and 100%, respectively.

For the molecule `Cc1ccccc1-c1cc(Cc2ccc(F)cc2)c(=O)[nH]n1`, the growth with T-47D breast is 99%; with BT-549 breast it was 106%; in the test on MDA-MB-435 melanoma, 119%; in the test with SW-620 colon, 102%; in the test on MCF7 breast, 97.9%; with HCT-116 colon it was 78.4%. Moreover, the figures for the growth in the test on HCC-2998 colon and in the test with KM12 colon were 119% and 123%, respectively.

With `Nc1ccccc1NC(=O)c1ccc(CN2CCC/C(=C\c3cccc(Cl)c3)C2=O)cc1`, the growth in the test with T-47D breast is 32.4%; with BT-549 breast it was -9.32% (active); in the test on MDA-MB-435 melanoma, 3.87% (active); in the test with SW-620 colon, 23.9%; in the test with MCF7 breast it was 8.72% (active); in the test on HCT-116 colon, 6.06% (active). The growth in the test on HCC-2998 colon is 12.4%; in the test on KM12 colon, 4.58% (active).

Turning to `CO[C@@H]1[C@H](N(C)C(=O)c2ccccc2)C[C@@H]2O[C@]1(C)n1c3ccccc3c3c4c(c5c6ccccc6n2c5c31)C(=O)NC4=O`, the growth in the test on T-47D breast is 40.5%; in the test with BT-549 breast it was 45%; in the test on MDA-MB-435 melanoma, 45.9%; in the test with SW-620 colon it was 18.6%; in the test with MCF7 breast, 42%; in the test with HCT-116 colon, 25.8%. Moreover, the growth in the test with HCC-2998 colon was 61.9%; in the test on KM12 colon, 21.8%.

With `COc1ccccc1-c1c(-c2ccc(Cl)cc2)c2cc3c(cc2[nH]c1=O)OCCO3`, the growth was 66% with T-47D breast; 67.7% with BT-549 breast; 65.2% in the test with MDA-MB-435 melanoma; 93.7% with SW-620 colon; 42% in the test on MCF7 breast; 47.7% with HCT-116 colon. The growth in the test on HCC-2998 colon is 83.7%; in the test with KM12 colon, 63.8%.

`CC(C)Cc1ccc(C(C)C(=O)NCc2c[nH]c3ccc(Cl)cc23)cc1` (stereo not given): the growth was 69.8% in the test on T-47D breast; 88.8% in the test on BT-549 breast; 66.6% in the test on MDA-MB-435 melanoma; 90.9% in the test with SW-620 colon; 89.5% with MCF7 breast; 85.9% in the test on HCT-116 colon. Besides, the growth was 103% in the test on HCC-2998 colon and 83.5% with KM12 colon.

In the case of `O=S(=O)(NCCCNc1nccc(-c2c(-c3ccccc3)nc3occn23)n1)c1ccc(Cl)cc1`, the growth with T-47D breast was 58.9%; with BT-549 breast, 104%; in the test on MDA-MB-435 melanoma, 64.3%; with SW-620 colon it was 108%; with MCF7 breast, 60.5%; in the test on HCT-116 colon, 68.4%. Moreover, the results for the growth in the test on HCC-2998 colon and in the test on KM12 colon were 102% and 95.7%, respectively.

Regarding `CN1CCN(c2ccc(NC3=C(Cl)C(=O)c4ncccc4C3=O)cc2C#N)CC1`, the growth with T-47D breast is -33.3% (active); in the test on BT-549 breast, 96.3%; in the test on MDA-MB-435 melanoma it was -92.9% (active); in the test on SW-620 colon, -75.3% (active); in the test on MCF7 breast, -59.9% (active); in the test with HCT-116 colon, -56.7% (active). The growth is 96.7% in the test with HCC-2998 colon and 105% in the test on KM12 colon.

`O=C(CCN1CCCC1)Nc1ccc2c(NCc3ccc(F)cc3)c3ccccc3nc2c1`: the growth with T-47D breast is -5.76% (active); with BT-549 breast, 18.5%; in the test with MDA-MB-435 melanoma, -53.4% (active); in the test with SW-620 colon it was -31.3% (active); with MCF7 breast, -12.2% (active); in the test on HCT-116 colon it was -29.9% (active). The growth in the test with HCC-2998 colon was -32.5% (active); in the test with KM12 colon, -6.48% (active).

As for `O=C(Nc1nc2ccc(S(=O)(=O)Nc3ccc(C4(C(F)(F)F)CC4)cc3)cc2[nH]1)c1cnccn1`, the growth in the test on T-47D breast is 31.7%; with BT-549 breast, 44.6%; with MDA-MB-435 melanoma it was -29.8% (active); in the test on SW-620 colon, 18.5%; in the test on MCF7 breast it was 18.2%; with HCT-116 colon it was 26.2%. The growth was 63.4% with HCC-2998 colon and 9.67% (active) with KM12 colon.

In the case of `S=c1[nH]cccc1-c1nnc2n1Nc1nc3ccccc3cc1CS2`, the growth with T-47D breast was 95.4%; in the test with BT-549 breast, 100%; in the test on MDA-MB-435 melanoma, 106%; in the test with SW-620 colon, 99.4%; in the test on MCF7 breast, 103%; with HCT-116 colon it was 94.9%. The growth in the test on HCC-2998 colon is 98.5%; in the test on KM12 colon, 109%.

Take `O=C1/C(=C\c2cn(Cc3ccccc3)c3ccc(Br)cc23)c2ccccc2N1c1c(Cl)cccc1Cl`: the growth with T-47D breast was 94.5%; in the test with BT-549 breast, 106%; with MDA-MB-435 melanoma, 105%; in the test with SW-620 colon it was 108%; with MCF7 breast, 96.7%; in the test with HCT-116 colon it was 94.7%. Also, the growth in the test on HCC-2998 colon was 106%; with KM12 colon, 104%.
